Inconclusive results are not listed. Unmarked numbers belong to inactive results. The source made the active and inactive calls. Calls come from the whole dose curve; as a rule, active = well fitted inhibition curve with a large enough effect; inconclusive = small, poorly fitted or top-dose-only effect; inactive = flat fitted curve, though single readings scatter.

The subject of one assay is CRL-7250. As to the kind of experiment: Cytotoxic Profiling of Annotated Libraries Using Quantitative High-Throughput Screening (AID 1296008). For max response: % is set by controls: 0 for no effect and ±100 for the full control effect. Note: potency is the fitted concentration of half-maximal effect. The note with it: Five cell lines viability, CellTiter-Glo ATP luminescence, 48-72 h; max response: active compounds read low. Summed up:
(§1)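 Compounds were pin-transferred onto cells and incubated 48 or 72 hr at 37 degree Celsius, 95% humidity. CellTiter-Glo was added, plates sat 10 min at room temperature, then ATP-coupled luminescence was imaged as the viability read-out.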

A further assay relates to HEK293. The description is as above. The conditions noted are these: Five cell lines viability, CellTiter-Glo ATP luminescence, 48-72 h; max response: active compounds read low. Summed up: as §1
For orientation: In ATP-based viability assays light output follows the ATP content of the culture.

Assay [1] concerns HaCat. Described as above. The conditions noted are these: Five cell lines viability, CellTiter-Glo ATP luminescence, 48-72 h; max response: active compounds read low. An outline of the steps: as §1
The subject of the next assay is KB-3-1. The assay is described as above. The note with it: Five cell lines viability, CellTiter-Glo ATP luminescence, 48-72 h; max response: active compounds read low. Summed up:
as §1

Another assay deals with NIH3T3. The description is as above. The note with it: Five cell lines viability, CellTiter-Glo ATP luminescence, 48-72 h; max response: active compounds read low. An outline of the steps: as §1
The subject of assay [2] is HACAT. As to the kind of experiment: qHTS assay to identify novel small-molecules to repurpose for Merkel cell carcinoma treatment (AID 1296009). The note with it: MCC and control cell lines, CellTiter-Glo viability, 72 h; at 44.8 µM (top of the series) unless noted. Summed up:
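Cells exposed to NPC (8-point) and MIPE (11-point) compound dilutions for 72 hr at 37 degree celsius; viability read by CellTiter-Glo luminescence, normalized to no-cell and DMSO in-plate controls.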
Note: nearly all actives have a fitted effect of over 60% in size.

For the compound `CC(=O)O[C@H]1[C@H](OC(=O)C(C)C)[C@]2(C)OC3(CC[C@]2(C)[C@H]2CCC[C@]4(CO4)[C@]12C)COC(=O)C3` (some centres undefined), the max response is -5.19% with CRL-7250, -0.769% in the assay with HEK293, 4.61% in the assay with KB-3-1 and -0.316% in the assay on NIH3T3. For the same compound, the outcome with HaCat [1] was inactive. Also, in the assay on HACAT [2], the outcome is “inactive [at 17.4 µM]”.

For `C#CCCCn1cc(-c2cccc3c2N[C@@H](C)CC(=O)N3)cn1`, the Potency in the assay on CRL-7250 was 18.4 µM (active). Further, the max response was -6.8% in the assay on HEK293 and -14.3% in the assay on HaCat [1]. Besides, the compound was classed as inactive in the assay with KB-3-1 and in the assay on NIH3T3.

Consider `CC[C@@H](Nc1c(Nc2cccc(C(=O)N(C)C)c2O)c(=O)c1=O)c1ccc(C)o1`, for which the compound was called inactive in the assay on CRL-7250, in the assay with KB-3-1 and in the assay with NIH3T3. Also, the values for the max response in the assay with HEK293 and in the assay on HaCat [1] were 0.867% and -4.91%, respectively.

In the case of `CC(C)[C@@H](C(=O)O)N1Cc2c(cc(O)c3c2O[C@]2(C3)[C@H](C)CCC3C(C)(C)[C@H](O)[C@H](O)C[C@@]32C)C1=O` (some centres undefined), the max response with CRL-7250 is 2.63%; in the assay with HEK293, -15%; in the assay with HaCat [1], 2.56%; with KB-3-1, 3.13%. Besides, the compound was classed as inactive with NIH3T3.

Take `CC/C=C\[C@H](O)[C@H](O)C1=C(C)C(=O)[C@]2(O1)C(=O)N[C@@](O)(C(=O)c1ccccc1)[C@@H]2O`: the call with CRL-7250, in the assay on KB-3-1 and in the assay on NIH3T3 was inactive. For the same compound, the max response in the assay on HEK293 was 2.91%; with HaCat [1], -6.31%.

Turning to `CC(=O)NC(C(=O)OC1CCC(C)(C)C2CC=C3C(=O)OCC3C12C)C(C)C` (centres undefined), the compound was called inactive in the assay with CRL-7250, in the assay with HaCat [1], in the assay with KB-3-1 and in the assay with HACAT [2]. For the same compound, the max response in the assay on HEK293 was -2.64%; in the assay on NIH3T3 it was 4.96%.

As for `COc1ccc(CCC(=O)c2c(O)cc(O[C@@H]3O[C@H](CO)[C@@H](O)[C@H](O)[C@H]3O[C@@H]3O[C@@H](C)[C@H](O)[C@@H](O)[C@H]3O)cc2O)cc1O`, the max response in the assay with CRL-7250 is -2.32%; in the assay with HEK293, 0.838%; in the assay on HaCat [1], 4.19%. In addition, the compound was called inactive in the assay on KB-3-1 and in the assay on NIH3T3.

Take `COc1c2cc(c(O[C@@H]3O[C@H](CO)[C@@H](O)[C@H](O)[C@H]3O)c1OC)CCCCC(O)CCc1ccc(O)c-2c1` (some centres undefined): the max response is 0.579% with CRL-7250, -2.25% with HEK293 and 1.47% in the assay with NIH3T3. Moreover, the call in the assay with HaCat [1] and in the assay with KB-3-1 was inactive. For the same compound, the outcome in the assay with HACAT [2] was “inactive [at 17.4 µM]”.

As for `CC(C/C=C/C(C)(C)O)C1CCC(C)(O)C(O)C1` (centres undefined), the result with CRL-7250, in the assay with KB-3-1 and with NIH3T3 was inactive. The figures for the max response in the assay on HEK293 and in the assay on HaCat [1] were 2.47% and 0.0762%, respectively.

Take `CC(=O)O[C@@H]1C(=O)C(C)=C(CCC(C)CC(=O)O)[C@@]2(C)CCCC(C)(C)C12` (some centres undefined): the result with CRL-7250 and in the assay on NIH3T3 was inactive. Further, the max response is 0.534% in the assay with HEK293, -6.8% in the assay with HaCat [1] and -5.14% in the assay on KB-3-1.

As for `CC(C)=CCc1c(O)cc2oc3cc(C)cc(O)c3c2c1C`, the max response was 2.07% in the assay with CRL-7250, -2.32% with HEK293, -6.44% in the assay on KB-3-1 and 3.67% in the assay on NIH3T3. The compound was classed as inactive in the assay on HaCat [1] and with HACAT [2].

In the case of `COc1cc(C(=O)OCC2=CCC3C(C(=O)O)=COC(O[C@@H]4O[C@H](CO)[C@@H](O)[C@H](O)[C@H]4O)C23)ccc1O` (some centres undefined), the max response in the assay with CRL-7250 was -2.16%; in the assay on HEK293 it was -8.64%. Moreover, the compound was called inactive in the assay on HaCat [1], in the assay on KB-3-1 and with NIH3T3. The outcome in the assay with HACAT [2] was “inactive [at 17.4 µM]”.

As to `CC1CC(=O)C2=C(O1)OC1(C)CCC3C(C)(C)C4OC4C(=O)C3(C)C1C2` (centres undefined), the call in the assay on CRL-7250, in the assay with HaCat [1], with KB-3-1 and in the assay on HACAT [2] was inactive. Moreover, the max response in the assay on HEK293 was 1.32%; with NIH3T3, -0.441%.

Turning to `COc1ccnc2[nH]cc(C(=O)C(=O)N3CCN(C(=O)c4ccccc4)CC3C)c12` (centres undefined), the max response was 0.507% in the assay on CRL-7250, -0.0222% in the assay with HEK293 and -4.76% in the assay with NIH3T3. The compound was called inactive with HaCat [1], in the assay with KB-3-1 and with HACAT [2].

As to `COC(=O)C1=CO[C@@H](O[C@@H]2O[C@H](CO)[C@@H](O)[C@H](O)[C@H]2O)[C@H]2[C@@H]1[C@H](O)[C@H](O)[C@]2(C)O`, the max response in the assay with CRL-7250 was -3.33%; in the assay with HEK293 it was 1.23%; in the assay with KB-3-1 it was 1.73%; in the assay with NIH3T3, 2.04%. For the same compound, the compound was classed as inactive in the assay on HaCat [1]. The outcome with HACAT [2] is “inactive [at 17.4 µM]”.

As to `COc1ccc(/C=C/C(N)=O)cc1OC`, the outcome in the assay on CRL-7250, in the assay with HaCat [1], in the assay on KB-3-1 and in the assay with HACAT [2] was inactive. Besides, the max response in the assay on HEK293 is 3.65%; in the assay on NIH3T3, 3.68%.

For the compound `COc1c2c(c(C)c3c1C(=O)OC3)OC1(C)CC(O)C34OC(OC)(CCC3(C)C1C2)OC4(C)CO` (centres undefined), the outcome with CRL-7250, in the assay on KB-3-1 and with NIH3T3 was inactive. The values for the max response in the assay on HEK293 and with HaCat [1] were -8.39% and 2.59%, respectively.

For the compound `O=C(CCc1ccccc1)c1c(O)c([C@@H]2O[C@H](CO)[C@@H](O)[C@H](O)[C@H]2O)c(O)c([C@@H]2O[C@H](CO)[C@@H](O)[C@H](O)[C@H]2O)c1O`, the max response was -8.34% with CRL-7250, 0.0644% with HEK293, 3.51% with HaCat [1] and 8.16% with KB-3-1. Besides, the call in the assay on NIH3T3 was inactive.

The record behind these values is PubChem BioAssay (NCATS).
